From ChEMBL document CHEMBL3988442, “University of Dundee, Small-Polar-MMV Screening Library” (2021)
About 13,000 (27%) of roughly 48,000 compounds showed an effect of 50% or more. The list shows a part of the results.

tested on: Wolbachia pipientis; assay: Anti-Wolbachia Cell-Based Screen; type: functional; design: scale not given: in the data most compounds retested in dose-response had high values; conditions: 5 µM

| SMILES | Percent Effect [%] |
| --- | --- |
| c1cc(CN2CCC(Cc3noc(C4CC4)n3)CC2)c2c(c1)OCO2 | 85.87 |
| CCN1CCC(CNC(=O)NCc2cc(-c3ccc(C)cc3)no2)C1 (stereo not drawn) | 6.048 |
| CC(C)CC(NC(=O)CN(C)C(=O)c1ccco1)c1cccs1 (stereo not drawn) | 25.03 |
| Cn1c(CN2CCC(O)CC2)nnc1C1CCCN(C(=O)C2CNC2)C1 (stereo not drawn) | 15.55 |
| CCc1nnc2n1CCN(C(=O)c1cnc3c(cnn3C(C)C)c1)C2 | -2.522 |
| Cc1cccc(C2CCCN(C(=O)c3ccncc3)C2)n1 (stereo not drawn) | 137.8 |
| COCCN1C(=O)CO[C@H]2CN(Cc3ccccc3Cl)C[C@@H]21 | 128.8 |
| CCOc1ccc(NC(=O)NCc2cccnc2OCC)cc1 | 105.6 |
| Cc1ccsc1C(=O)N1CCC(c2nccn2Cc2ccncc2)CC1 | -26.92 |
| CCn1cc(NC(=O)NC(CO)Cc2c[nH]c3ccccc23)cn1 (stereo not drawn) | -9.205 |
| O=C(NC[C@H]1CC[C@H](c2nnc(-c3cccnc3)o2)CC1)C1CC1 | 169.2 |
| O=C(O)C(F)(F)F.O=C(O)C(F)(F)F.c1cc(CN2CCCn3cnc(COCC4CC4)c3C2)ccn1 | -1.984 |
| CN(C)C[C@H]1OC[C@@H]2CCN(C(=O)c3ccc[nH]3)C[C@@H]21.O=C(O)C(F)(F)F | -11.36 |
| CN(Cc1nnc2ccccn12)C(=O)NC1CCCCC1 | -15.02 |
| CN(CCn1cccn1)S(=O)(=O)c1cccc(F)c1C#N | -19.52 |
| Cn1ccnc1CN1CCC2(CC1)CCN(c1cncnc1)C2=O.O=C(O)C(F)(F)F | -20.08 |
| OC1(Cn2ccc3ncccc32)CCN(Cc2cccnc2)CC1 | 93.84 |
| Cc1c(C(=O)N2CCC3(CCCN(CC4CC4)C3=O)C2)ccn1C (stereo not drawn) | -5.125 |
| Cc1ccc(CN2CC3(CCN(C(=O)c4cscn4)C3)C2)s1.O=C(O)C(F)(F)F | -3.969 |
| COc1nc2c(cc1C(=O)N1CC[C@H](CO)[C@@H](O)C1)CCC2 | 9.103 |
| CCc1cnc(NCCS(=O)(=O)CC(C)C)nc1 | -2.356 |
| Cc1cnc(-c2nc(C3CCN(Cc4ccccc4C)CC3)no2)cn1 | 126.9 |
| Nc1ncccc1C(=O)NCc1ccc(Br)cc1 | 135.9 |
| CC(C)(NCC(=O)NCC(F)(F)F)c1ccc2c(c1)OCCO2 | 5.568 |
| O=C1CC(NCc2ccc(Cl)s2)CN1Cc1cccc(F)c1 (stereo not drawn) | 20.87 |
| Cc1cccc(CN2C[C@H]3C[C@H](C(=O)NCc4cccnc4)[C@@H](C2)O3)c1.O=C(O)C(F)(F)F.O=C(O)C(F)(F)F | -0.193 |

| SMILES | Percent Effect [%] |
| --- | --- |
| CCc1nc2c(N3CCC4(CC3)CC(=O)N(CC)C4)ncnc2o1 | -6.459 |
| CN(C(=O)c1cccnc1OCC(F)F)c1ccc2c(c1)CCO2 | -7.463 |
| CC(C)c1noc(C2CCCN2S(=O)(=O)N2CCCCCC2)n1 (stereo not drawn) | 33.89 |
| Cc1nc(CC(C)C)sc1C(=O)N1CCC(C2(C)OCCO2)CC1 | 1.957 |
| CCC(NC(=O)C1CCN(S(=O)(=O)N(C)C)CC1)c1ccc(C)c(C)c1 (stereo not drawn) | -8.706 |
| Cc1ccc(C(=O)NCC(C)Cn2ccnc2C)c(=O)[nH]1 (stereo not drawn) | -21.01 |
| COc1cc(F)ccc1CC(=O)N1CC[C@H]2C(=O)NCCO[C@H]2C1 | -55.09 |
| CN(C)S(=O)(=O)c1ccc(CN2CCC(c3ccccc3)C2)o1 (stereo not drawn) | -9.641 |
| Cc1cc2n(n1)CC(CNCc1ccnc(-n3ccnc3C)c1)CN2 (stereo not drawn) | -4.434 |
| CC1CCN(C(=O)c2cn(-c3ccc(C(F)(F)F)cn3)nn2)CC1 | -7.014 |
| CN(Cc1ncc[nH]1)S(=O)(=O)c1cccc(C(=O)N2CCOCC2)c1 | -7.295 |
| CCC1CCCN(Cc2nc3ccccc3c(=O)[nH]2)C1 (stereo not drawn) | -14.75 |
| Cc1ccc(CN2C[C@H](OCCN(C)C)[C@H]3OCCC[C@H]32)o1.O=C(O)C(F)(F)F.O=C(O)C(F)(F)F | 11.84 |
| CC(C(=O)NCC(C)(C)c1ccc(Br)cc1)n1cncn1 (stereo not drawn) | 77.11 |
| Cc1nn(C)cc1CN1CCc2nc3sccc3c(=O)n2CC1 | 108 |
| C=Cn1ncc(CN2C[C@@H]3CCCN3C[C@H]2CCSC)c1C | -0.7089 |
| O=C(O)C(F)(F)F.O=C(O)C(F)(F)F.c1csc(CN2CCC3(CCCN3CC3CC3)CC2)n1 | 0.06996 |
| CC(C)(C)c1noc(CCCC(=O)N2CCCC(c3ccn[nH]3)C2)n1 (stereo not drawn) | -11.26 |
| O=C(C1CCOCC1)N1CCO[C@H]2[C@H](Oc3ccccn3)CC[C@@H]21.O=C(O)C(F)(F)F | -40.04 |
| Cc1cc(C(=O)N2CCC3(CCCN(CC4CC4)C3=O)C2)c(C)n1C (stereo not drawn) | -3.042 |
| O[C@@H]1CN(c2nc3ccccc3o2)CC[C@H]1c1ccc2c(c1)OCO2 | 107.9 |
| C[C@@H]1CN(C(=O)CCN2CCCC2)CC[C@@]1(O)C1CCC1 | -5.805 |
| NC(=O)c1cnc(NC2CCN(c3ccccn3)CC2)c(Cl)c1 | -2.297 |
| COc1ccc(CN(C(=O)C(C)C)c2cnn(C)c2)c(OC)c1 | -18.73 |
| CC(c1ccco1)N(C(=O)NCc1ccon1)C1CC1 (stereo not drawn) | 5.216 |
| Cc1ccoc1C(=O)N1C[C@@H](N2CCN(C)CC2)[C@H]2OCCC[C@H]21.O=C(O)C(F)(F)F.O=C(O)C(F)(F)F | -7.066 |

| SMILES | Percent Effect [%] |
| --- | --- |
| CS(=O)(=O)Cc1noc(CN(Cc2ccco2)c2ccccc2)n1 | -3.718 |
| Cc1cc(SC(C)(C)C)ccc1NC(C)C(=O)NC(N)=O (stereo not drawn) | 0.5682 |
| CC(C)c1nc(CN(C)C(=O)c2cn3ccsc3n2)cs1 | 97.44 |
| CC(=O)c1cnc(NCCCN2CCOCC2)nc1C | 89.28 |
| CCOc1ccc(-n2nc(C)c(CC(C)=O)c2C)cc1C(N)=O | -4.424 |
| CCn1cc(CN(C)c2nc(C)c3ccc(S(C)(=O)=O)cc3n2)cn1 | -19.68 |
| Cc1ccccc1C(=O)NCC(O)c1ccc(F)c(F)c1 (stereo not drawn) | -57.78 |
| CC(CO)(NCc1noc(Cc2ccccc2)n1)C1CCCCC1 (stereo not drawn) | 91.55 |
| O=C(c1cc(Cl)c2c(c1)OCO2)N1CCCC(n2ccnc2)C1 (stereo not drawn) | 1.53 |
| Cc1ccnc(N2CCN(C3CCS(=O)(=O)C3)CC2)n1 (stereo not drawn) | 0.9659 |
| COc1ccccc1N1CCC(CNCc2cccc(C#N)c2)C1 (stereo not drawn) | -2.203 |
| CCn1cc(CN2CCC(c3ccncc3)CC2)cc1C#N | 18.43 |
| Cn1cc(C2CC3(CCN(C(=O)c4cccs4)CC3)NC2=O)cn1 (stereo not drawn) | 3.208 |
| Cn1ccnc1C(O)(CCNCc1ccco1)C(F)(F)F (stereo not drawn) | -13.62 |
| CC(=O)N1CCC(Cc2nccnc2-c2ccnn2C)CC1 | 105.5 |
| Cc1cc(C)n(CCCNC(=O)C(C)NC(=O)CC2CCCCC2)n1 (stereo not drawn) | 122.8 |
| CC(C)=CCN1CCN(Cc2nc3ccccc3[nH]2)[C@H]2CS(=O)(=O)C[C@H]21 | -9.753 |
| Cc1cc(N(C)C)nc(C2COCCN2Cc2cc(C)on2)n1 (stereo not drawn) | 106.1 |
| CCc1cccc(NS(=O)(=O)c2cc(C)c(C(=O)O)s2)c1 | -4.966 |
| Cc1cccnc1NC(=O)C1CCCN(c2cccc(C(F)(F)F)n2)C1 (stereo not drawn) | 9.755 |
| Cn1ccc(CN2CCC(COC3CCCC3)CC2)cc1=O | 0.749 |
| Cc1ccc(CN2CCc3[nH]nc(C(=O)N4CCNC(=O)C4)c3C2)s1.O=C(O)C(F)(F)F | -6.156 |
| O=C(N[C@@H]1CN(Cc2ccoc2)C[C@@H]2CCCO[C@@H]21)C1CCC1 | 85.36 |
| COCCN1C[C@@H]2CN(Cc3cccc(F)c3)CCC[C@]2(C(=O)O)C1.O=C(O)C(F)(F)F.O=C(O)C(F)(F)F | 4.566 |
| Cc1nc(C)n(CC2CCCN(CCc3ccccc3)C2)n1 (stereo not drawn) | 91.53 |
| N#CCCCS(=O)(=O)NC1(c2cccc(Cl)c2)CC1 | 95.05 |

| SMILES | Percent Effect [%] |
| --- | --- |
| Cc1cc(C(=O)NCC2CCC3(CC2)OCCO3)[nH]n1 | -25.64 |
| Cc1nn(CC(C)C)c(N(C)C)c1CNCCC(=O)NC(C)C | -6.967 |
| CC(=O)N[C@@H]1CN(S(=O)(=O)c2ccc(Cl)cc2)C[C@H]1O | 155.9 |
| Cc1cccc(NC(=O)N2CCC3(CC(=O)N(c4ccsc4)C3)C2)c1 (stereo not drawn) | 111.9 |
| CSc1ncccc1C(=O)N1CCC(c2nc3c(C)cccc3[nH]2)CC1 | -2.536 |
| CCN1CCn2c(C)cnc2C12CCN(C(=O)N(C)C)CC2.O=C(O)C(F)(F)F.O=C(O)C(F)(F)F | 107 |
| Cc1nn(CC(=O)NCC2(C(N)=O)CCOCC2)c(C)c1Cl | 113.9 |
| COc1ccc2c(=O)n(CC3CCNC3)ccc2c1OC (stereo not drawn) | 10.36 |
| COC(=O)c1sccc1NC(=O)C1CCCN1C(=O)c1ccco1 (stereo not drawn) | -17.58 |
| O=C(Cn1cccn1)N1CCC(c2nnc(C(F)(F)F)o2)CC1 | 121.4 |
| CN(Cc1ccc([S+](C)[O-])cc1)c1ccccn1 (stereo not drawn) | -21.98 |
| COC[C@]12COC[C@H]1CN(C(=O)C1CC(F)(F)C1)C2 | -2.486 |
| Cc1ccccc1OCCC(=O)N1CCCC(n2cncn2)C1 (stereo not drawn) | -9.445 |
| CCN(CC)c1ncccc1CNCc1ccc(Cl)s1 | 99.51 |
| Cc1ncc(CC(=O)N2CCC3(CCC(=O)N(CCO)C3)CC2)c(=O)[nH]1 | 13.05 |
| O=C(NCc1cccnc1)NC1CCCN(c2ncccn2)C1 (stereo not drawn) | 12.61 |
| CC(C)C(C)(CNC(=O)OC(C)(C)C)NC(=O)c1cnccn1 (stereo not drawn) | 1.478 |
| CCc1ccc(CNC2(c3ccc(F)cc3)CCOCC2)o1 | 6.225 |
| CN(C)CCN(C)S(=O)(=O)CC1CCOCC1 | 3.137 |
| O=c1[nH]c2ccccc2c(=O)n1Cc1nnnn1C1CC1 | -11.16 |
| c1ccc2c(c1)CC(Cc1cc(N3CCCC3)cnn1)CCO2 (stereo not drawn) | -11.32 |
| NC(=O)Nc1cccc(C(=O)N(Cc2ccc(F)cc2)C2CC2)c1 | -11.54 |
| CN(Cc1cn2c(n1)CN(CC1CCOC1)CC2)Cc1ccco1.O=C(O)C(F)(F)F.O=C(O)C(F)(F)F (stereo not drawn) | 11.13 |
| CSC(CNS(=O)(=O)c1cnn(C)c1)c1cccc(Cl)c1 (stereo not drawn) | -0.2397 |
| N[C@@H]1c2ccccc2C2(CCN(C(=O)c3ccc(Cl)cn3)CC2)[C@H]1O | 2.711 |
